Source: PubChem BioAssay (several laboratories)
SSB-PriA inh – K. pneumoniae PriA-SSBct interaction inhibition. AlphaScreen SSBct-PriA binding, biotinylated peptide. inhibition, % at 33 µM. hit rate 0.6% among 430,000. AID 1272365; in the data active = inhibition mostly above about 37%, no sharp cut-off; inactive = mostly below about 20%;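 note: plate controls were negative control peptide for no effect and reference peptide for full effect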
PrP 5UTR inh – inhibition of PrP 5' UTR reporter expression; cell-based PrP 5' UTR mRNA reporter, plate reader; inhibition, % (test concentration not listed); hit rate 0.35% among 340,000; AID 488862; in the data active = inhibition above about 52%; note: 0 = median of the neutral control wells
FadD28 binding – M. tuberculosis FadD28 bisubstrate binding inhibition; hit rate 0.22% among 360,000; inhibition, % at 12.5 µM; FadD28 bisubstrate probe binding, fluorescence polarization; in the data active = inhibition above about 8.5%, passing the limit was not always enough
TcdB GH inh – blocks C. difficile toxin B glycohydrolase activity. P18177. TcdB glycohydrolase enzymatic assay, plate reader. inhibition, % at 9.99 µM. hit rate 0.24% among 350,000. AID 652162; in the data active = inhibition above about 10%
Mtb hypoxia rep – Mtb hypoxia fluorescent reporter inhibition | M. tuberculosis hypoxia-regulated fluorescent reporter, fluorescence | fluorescence inhibition, % (concentration not given with the values) | hit rate 0.1% among 300,000; in the data active = fluorescence inhibition mostly above about 23%, no sharp cut-off; inactive = mostly below about 17%
BioA inh-1 – BioA (M. tuberculosis) enzyme inhibition; purified M. tuberculosis BioA enzyme, plate reader; inhibition, % at 9.99 µM; hit rate 0.096% among 360,000; AID 602481; in the data active = inhibition above about 40%
BioA inh-2 – Mtb BioA enzyme inhibition; shares compounds with BioA inh-1; purified BioA enzyme, plate reader, dose response; max activity, %; 310 tested, under 10 active;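 note: top concentration of the dilution series was 10 µM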
Target sequence (P9WQ81 whole entry, looked up): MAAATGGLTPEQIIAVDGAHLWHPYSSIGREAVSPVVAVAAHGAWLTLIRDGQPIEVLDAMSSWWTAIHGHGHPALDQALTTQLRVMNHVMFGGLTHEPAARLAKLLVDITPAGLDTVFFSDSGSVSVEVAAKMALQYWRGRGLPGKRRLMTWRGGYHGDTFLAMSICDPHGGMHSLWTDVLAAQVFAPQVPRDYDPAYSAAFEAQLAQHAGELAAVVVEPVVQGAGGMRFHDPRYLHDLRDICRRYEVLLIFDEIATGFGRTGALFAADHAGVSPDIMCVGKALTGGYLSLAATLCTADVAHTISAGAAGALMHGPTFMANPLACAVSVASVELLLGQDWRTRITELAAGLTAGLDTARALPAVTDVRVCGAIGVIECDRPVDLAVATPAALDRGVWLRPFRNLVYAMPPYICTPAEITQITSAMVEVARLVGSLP
HepG2 tox 2 – kills HepG2 cells | max activity, % | shares compounds with BioA inh-1 | 310 tested, under 10 active | AID 651898 | HepG2 cytotoxicity, plate reader
3T3 cytotox 5 – NIH3T3 viability loss. 310 tested, under 10 active. AID 651900. NIH3T3 cytotoxicity, plate reader. activity change, negative = cytotoxicity, % at 26 µM. shares compounds with BioA inh-1
* = called active by the depositor. Shown are actives, neighbours in structure and some others; about 1% of the full set was active somewhere. Unless noted, the rule behind the calls is not given here.

What do the screens show for `COc1ccc(C(=O)NC[C@@H](O)Cc2ccccc2)cc1F`?
SSB-PriA inh: -12

How did CN(C)C(=O)C[C@@H]1C[C@@H]2c3cc(NC(=O)c4cccnc4)ccc3O[C@@H]2[C@@H](CO)O1 do in these assays?
TcdB GH inh: 0; BioA inh-1: 48*; BioA inh-2: -8; HepG2 tox 2: inactive; 3T3 cytotox 5: -1

Results for COc1ccc(-c2ccc3c(c2)C2CC3CCN2C(=O)C2CCCCC2)cc1 (stereo unspecified) ?
SSB-PriA inh: -4; PrP 5UTR inh: -27; FadD28 binding: 2; TcdB GH inh: 1; BioA inh-1: -1

Results for CC(C)(C)c1ccc(C(CC(=O)O)NC(=O)CSc2ccccc2)cc1 (stereo unspecified) ?
SSB-PriA inh: -16; PrP 5UTR inh: -19; FadD28 binding: -2; TcdB GH inh: 1; Mtb hypoxia rep: 3; BioA inh-1: 1

Results for CCOc1ccc(CCNC(=O)c2cnccn2)cc1OCC ?
SSB-PriA inh: -5; PrP 5UTR inh: 0; TcdB GH inh: -1; Mtb hypoxia rep: 4; BioA inh-1: 19

Results for COc1cccc(CNC(=O)c2ccc(NC(=O)C3=CSCCO3)cc2)c1 ?
SSB-PriA inh: -19; PrP 5UTR inh: -14; FadD28 binding: -3; TcdB GH inh: 0; Mtb hypoxia rep: -7; BioA inh-1: 48*; BioA inh-2: -7; HepG2 tox 2: 18; 3T3 cytotox 5: 2

What do the screens show for `CCOc1ccc(CCNC(=O)c2cnc(C)cn2)cc1OCC`?
SSB-PriA inh: -22; PrP 5UTR inh: -5; TcdB GH inh: 0; Mtb hypoxia rep: 8; BioA inh-1: 69*; BioA inh-2: -6; HepG2 tox 2: 27; 3T3 cytotox 5: 6

What do the screens show for `Cc1ccc2c(c1)[C@@H]1CN(C)CC[C@@H]1N2S(=O)(=O)c1ccc([N+](=O)[O-])cc1`?
SSB-PriA inh: 13; PrP 5UTR inh: -11; FadD28 binding: -1; TcdB GH inh: 1; Mtb hypoxia rep: -4; BioA inh-1: -1

What do the screens show for `CCc1nn(CCCC(=O)N(C)Cc2ccccc2)c(=O)c2cc3occc3n12`?
SSB-PriA inh: 13; PrP 5UTR inh: -20; FadD28 binding: 0; TcdB GH inh: 2; Mtb hypoxia rep: 1; BioA inh-1: 50*; BioA inh-2: -10; HepG2 tox 2: -20; 3T3 cytotox 5: -13

Results for CC(=O)c1ccc(C(=O)N2CCCC(CCC(=O)N(C)CCc3ccccn3)C2)s1 (stereo unspecified) ?
SSB-PriA inh: 1; PrP 5UTR inh: -23; FadD28 binding: 1; TcdB GH inh: -2; Mtb hypoxia rep: 7; BioA inh-1: 66*; BioA inh-2: 3; HepG2 tox 2: -15; 3T3 cytotox 5: -10

What do the screens show for `Cc1ccc(NCc2nnc(SCC(=O)N3CCc4ccccc43)n2C)cc1`?
SSB-PriA inh: -2; PrP 5UTR inh: -34; FadD28 binding: 0; Mtb hypoxia rep: 13; BioA inh-1: 47*; BioA inh-2: -9; HepG2 tox 2: 12; 3T3 cytotox 5: -10

Results for O=C(Nc1ccc(N2CCCC2)c(Cl)c1)c1ccc2c(c1)OCCO2 ?
SSB-PriA inh: -11; PrP 5UTR inh: -57; FadD28 binding: -1; Mtb hypoxia rep: -1; BioA inh-1: 0

Results for CC1CCCN(c2ccc(C(=O)Nc3cccnc3)cc2[N+](=O)[O-])C1 (stereo unspecified) ?
SSB-PriA inh: 22; PrP 5UTR inh: -48; FadD28 binding: -3; TcdB GH inh: 6; Mtb hypoxia rep: 7; BioA inh-1: 54*; BioA inh-2: -7; HepG2 tox 2: 5; 3T3 cytotox 5: -9

How did COc1ccc(C(=O)NC2CCCc3ccccc32)c(OC)c1OC (stereo unspecified) do in these assays?
SSB-PriA inh: -6; PrP 5UTR inh: 9; FadD28 binding: -1; TcdB GH inh: 0; Mtb hypoxia rep: 14; BioA inh-1: -1

What do the screens show for `O=C(CSc1nc2c(c(=O)n1-c1ccc(Cl)cc1)SCC2)N1CCOCC1`?
SSB-PriA inh: -10; PrP 5UTR inh: 10; FadD28 binding: -4; TcdB GH inh: 1; Mtb hypoxia rep: 6; BioA inh-1: 56*; BioA inh-2: -7; HepG2 tox 2: -6; 3T3 cytotox 5: -4
